High-throughput results: PubChem BioAssay, several laboratories
NR2F2 inh – blocks human COUP-TFII nuclear receptor; HEK293T NGFI-A luciferase reporter, luminescence; P24468; actives 0.7% (n = 370,000); inhibition, % at 8.6 µM; AID 686940;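 active = inhibition above a per-plate cutoff, mean inhibition of test wells between control levels plus 3 SD, cut at about 38% in these data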;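 note: cells cotransfected with COUP-TFII expression vector driving the NGFI-A reporter; 0% = median of COUP-TF2 test wells and 100% = reporter-only cells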
SRC2 inh – inhibits human steroid receptor coactivator 2; Q15596; HEK293 GAL4-SRC2 luciferase reporter, luminescence; inhibition, % at 9 µM; actives 0.17% (n = 370,000); AID 651957;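 active = inhibition above the mean inhibition of all tested compounds plus 3 SD, set per campaign, cut at about 52% in these data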;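 note: 0% = DMSO treated cells and 100% = cells given Gossypol at 36 µM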
NCOA1 inh – inhibitors of human steroid receptor coactivator 1 (SRC1). Q15788. HEK293 GAL4-SRC1 luciferase reporter, luminescence. inhibition, % at 3.6 µM. actives 0.12% (n = 360,000);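 active = inhibition above the campaign mean plus 3 SD, with each screening campaign given its own cutoff, cut at about 60% in these data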;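 note: 0% = DMSO treated cells and 100% = gossypol at 36 µM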
LRH-1 inv ag – suppresses constitutive activity of human LRH-1 | O00482 | HEK293T StAR-luciferase reporter, LRH-1 transfected, 24 h | inhibition, % at 3.6 µM | actives 0.13% (n = 360,000) | AID 602396;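 active = inhibition above the mean inhibition of all tested compounds plus 3 SD, cut at about 73% in these data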;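 note: 0% = DMSO wells and 100% = reporter-only cells lacking LRH-1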
Target sequence (O00482 whole entry, looked up): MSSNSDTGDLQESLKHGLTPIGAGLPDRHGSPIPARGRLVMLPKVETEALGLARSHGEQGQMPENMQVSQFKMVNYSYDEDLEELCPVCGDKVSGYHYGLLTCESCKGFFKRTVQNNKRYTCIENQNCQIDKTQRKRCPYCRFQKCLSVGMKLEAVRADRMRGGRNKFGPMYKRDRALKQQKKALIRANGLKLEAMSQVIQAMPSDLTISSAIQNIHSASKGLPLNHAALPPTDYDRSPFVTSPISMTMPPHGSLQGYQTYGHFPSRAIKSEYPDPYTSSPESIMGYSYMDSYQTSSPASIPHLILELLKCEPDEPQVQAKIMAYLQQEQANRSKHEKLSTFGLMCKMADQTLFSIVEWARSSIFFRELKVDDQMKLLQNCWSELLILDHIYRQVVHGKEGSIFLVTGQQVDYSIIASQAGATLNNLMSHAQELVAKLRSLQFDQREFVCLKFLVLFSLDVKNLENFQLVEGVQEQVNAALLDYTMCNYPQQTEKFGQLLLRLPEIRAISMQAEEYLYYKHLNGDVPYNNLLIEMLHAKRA
Gli-Sufu antag – Gli-Sufu pathway antagonism; Sufu-KO-LIGHT fibroblasts, Gli luciferase reporter luminescence; inhibition, % at 5 µM; actives 0.74% (n = 340,000); AID 588413;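 active = inhibition above about 55%, limit read from the data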;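 note: 0% = DMSO-treated cells and 100% = wells with medium but no cells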
NCOA3 inh – inhibitors of human steroid receptor coactivator 3 (SRC3); Q9Y6Q9; inhibition, % at 3.6 µM; AID 588352; actives 0.17% (n = 360,000); HEK293 GAL4-SRC3 luciferase reporter, luminescence;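 active = inhibition above a per-campaign cutoff, the mean of all compounds plus 3 SD, cut at about 60% in these data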;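 note: 0% = DMSO-treated cells and 100% = gossypol-treated cells at 36 µM; higher means less SRC3-driven luciferase light from the GAL4 reporter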
VP16 Luc counter – inhibits VP16 reporter, flagging COUP-TFII antagonist hits; HEK293 Gal4-VP16 luciferase reporter, luminescence; AID 687007; actives 25% (n = 2,500); inhibition, % at 8.5 µM; shares compounds with NR2F2 inh; in the data active = inhibition above about 13%
COUP-TFII conf – confirmation of human COUP-TFII (NR2F2) inhibitors. shares compounds with NR2F2 inh. HEK293 NGFI-A luciferase reporter, luminescence. inhibition, % at 8.5 µM. actives 45% (n = 2,500);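 active = mean inhibition over three repeats above a set limit taken from the earlier primary screen, cut at about 38% in these data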;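 note: 100% = cells given the luciferase reporter alone without the COUP-TF2 vector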
Numbers without * were called inactive. Sampled rows, rich in hits. Any-hit rate of the full collection: about 1.2%.

How did COc1ccccc1NS(=O)(=O)c1ccc(C)c(NC(=O)c2ccc(S(=O)(=O)N3CCCCCC3)cc2)c1 do in these assays?
NR2F2 inh: 41*; SRC2 inh: 14; NCOA1 inh: 13; LRH-1 inv ag: -20; Gli-Sufu antag: 37; NCOA3 inh: 26; VP16 Luc counter: 2; COUP-TFII conf: 29

How did CCN1CCN(C(=O)c2cc(COc3ccc4ncccc4c3)on2)CC1 do in these assays?
NR2F2 inh: 38*; SRC2 inh: 1; NCOA1 inh: 20; LRH-1 inv ag: 12; Gli-Sufu antag: 30; NCOA3 inh: 6; VP16 Luc counter: -2; COUP-TFII conf: 19

How did COc1ccccc1CN1Cc2ccccc2Oc2ccccc2S1(=O)=O do in these assays?
NR2F2 inh: -6; SRC2 inh: 8

Results for Cc1cccc(OCCCC(=O)Nc2ccc(Cl)c(S(=O)(=O)N3CCOCC3)c2)c1 ?
NR2F2 inh: 39*; SRC2 inh: -21; NCOA1 inh: -12; LRH-1 inv ag: 18; Gli-Sufu antag: -3; NCOA3 inh: 28; VP16 Luc counter: 11; COUP-TFII conf: 39*

What do the screens show for `COc1ccc(Cl)cc1Nc1nc(-c2sc(NC(=O)C(C)(C)C)nc2C)cs1`?
NR2F2 inh: 41*; SRC2 inh: -33; NCOA1 inh: 72*; LRH-1 inv ag: 38; Gli-Sufu antag: 15; NCOA3 inh: 61; VP16 Luc counter: -5; COUP-TFII conf: 42*

What do the screens show for `CCCn1c(C)cc(C(=O)COc2ccc(C)nc2[N+](=O)[O-])c1C`?
NR2F2 inh: 14; SRC2 inh: 31; NCOA1 inh: 15; LRH-1 inv ag: 17; Gli-Sufu antag: 21; NCOA3 inh: 36

How did Cc1cc(C(=O)COC(=O)c2cccc(NS(C)(=O)=O)c2)c(C)n1CC1CCCO1 (stereo not drawn) do in these assays?
NR2F2 inh: 72*; SRC2 inh: 9; NCOA1 inh: 47; LRH-1 inv ag: 39; Gli-Sufu antag: 6; NCOA3 inh: 38; VP16 Luc counter: -26; COUP-TFII conf: 57*

How did CN(C)CCCNc1c2c(nc3ccccc13)CCC2 do in these assays?
NR2F2 inh: -15; SRC2 inh: -34; NCOA1 inh: 20; LRH-1 inv ag: -16; Gli-Sufu antag: 11; NCOA3 inh: 17

Results for Cc1csc(SCC(=O)Nc2ccccc2)n1 ?
NR2F2 inh: -14; SRC2 inh: -11; NCOA1 inh: -19; LRH-1 inv ag: -8; Gli-Sufu antag: -12; NCOA3 inh: -27

How did Cn1c(=O)oc2cc(S(=O)(=O)NCc3ccc(C(=O)O)cc3)ccc21 do in these assays?
NR2F2 inh: 17; SRC2 inh: 2; NCOA1 inh: 8; LRH-1 inv ag: 0; Gli-Sufu antag: 0; NCOA3 inh: 7

What do the screens show for `CCc1ccccc1Nc1ncnc2ccccc12`?
NR2F2 inh: -10; SRC2 inh: 7; NCOA1 inh: -20; LRH-1 inv ag: 16; NCOA3 inh: -12

What do the screens show for `COC(=O)c1ccc(C=NNC(=O)c2cc(-c3ccc(C)c(C)c3)n[nH]2)cc1`?
NR2F2 inh: -5; SRC2 inh: -14

What do the screens show for `COC(=O)[C@]12C[C@H](CC(=O)NCc3cccc(C(F)(F)F)c3)C(=O)N(CCC3=CCCCC3)C1=C[C@H](COCc1ccccc1)O[C@@H]2C`?
NR2F2 inh: -2; SRC2 inh: -11

Results for CCc1cccc(CC)c1NC(=O)CSc1nc2ccc(N3C(=O)C4C5C=CC(C5)C4C3=O)cc2s1 (stereo not drawn) ?
NR2F2 inh: 39*; SRC2 inh: 3; NCOA1 inh: 13; LRH-1 inv ag: -1; Gli-Sufu antag: 20; NCOA3 inh: 3; VP16 Luc counter: -6; COUP-TFII conf: 17

Results for CN(Cc1cccc2cnccc12)C(=O)c1cc(COc2ccc(F)cc2F)on1 ?
NR2F2 inh: 45*; SRC2 inh: 13; NCOA1 inh: 22; LRH-1 inv ag: 29; Gli-Sufu antag: 43; NCOA3 inh: 27; VP16 Luc counter: -4; COUP-TFII conf: 20

What do the screens show for `CC(C)Nc1ncnc2c1ncn2[C@H]1CN(Cc2ccc(-c3ccccc3)cc2)C[C@@H](CO)O1`?
NR2F2 inh: 49*; SRC2 inh: 24; NCOA1 inh: 18; LRH-1 inv ag: 24; NCOA3 inh: -3; VP16 Luc counter: 3; COUP-TFII conf: 18

How did CCOc1ccccc1C(=O)Nc1cc2c(cc1N1CCCC1)n(CC)c(=O)n2CC do in these assays?
NR2F2 inh: 41*; SRC2 inh: -3; NCOA1 inh: 24; LRH-1 inv ag: 47; Gli-Sufu antag: 58*; NCOA3 inh: 32; VP16 Luc counter: -3; COUP-TFII conf: 22

What do the screens show for `OC1(Cc2ccccc2)CCN(c2ncnc3sccc23)CC1`?
NR2F2 inh: 71*; VP16 Luc counter: -1; COUP-TFII conf: 62*

Results for Cc1cccc(N2CCN(C(=O)c3cc(S(=O)(=O)N4CCOCC4)cn3C)CC2)c1C ?
NR2F2 inh: -4; SRC2 inh: 3; NCOA1 inh: 4; LRH-1 inv ag: -6; Gli-Sufu antag: -9; NCOA3 inh: 12

Results for CCN(C(=O)COC(=O)c1ccc(Sc2ncn[nH]2)c([N+](=O)[O-])c1)c1ccccc1 ?
NR2F2 inh: 7; SRC2 inh: -36

How did Cc1cc(C(=O)COC(=O)C2=NNC(=O)CC2)c(C)n1-c1ccccc1 do in these assays?
NR2F2 inh: 1; SRC2 inh: 25; NCOA1 inh: -19; LRH-1 inv ag: 1; Gli-Sufu antag: -5; NCOA3 inh: -2

What do the screens show for `Cc1ccc(NS(=O)(=O)c2ccc(C(=O)N3CCN(c4ncccn4)CC3)cc2)cc1`?
NR2F2 inh: 39*; SRC2 inh: -1; NCOA1 inh: 9; LRH-1 inv ag: 34; Gli-Sufu antag: 48; NCOA3 inh: 23; VP16 Luc counter: -2; COUP-TFII conf: 14

Results for CC(C)(C)c1ccc(S(=O)(=O)N2CCCC(C(=O)N3CCN(Cc4ccccc4)CC3)C2)cc1 (stereo not drawn) ?
NR2F2 inh: 45*; SRC2 inh: 12; VP16 Luc counter: 5; COUP-TFII conf: 29

How did O=C(NCCc1c[nH]c2ccccc12)c1cc([N+](=O)[O-])cc([N+](=O)[O-])c1 do in these assays?
NR2F2 inh: 12; SRC2 inh: 14; NCOA1 inh: 2; LRH-1 inv ag: 10; Gli-Sufu antag: -8; NCOA3 inh: 12

Results for Cc1cc(C)n(-c2ccc(C(=O)Nc3ccc(C)c(S(=O)(=O)N(C)C)c3)cc2)n1 ?
NR2F2 inh: 48*; SRC2 inh: 12; NCOA1 inh: 8; LRH-1 inv ag: 3; Gli-Sufu antag: 6; NCOA3 inh: 22; VP16 Luc counter: -4; COUP-TFII conf: 24

How did Cc1ccc(C(=O)O/N=C(\N)c2ccccn2)c(Cl)c1 do in these assays?
NR2F2 inh: 78*; SRC2 inh: 77*; NCOA1 inh: 36; LRH-1 inv ag: 50; Gli-Sufu antag: 48; NCOA3 inh: 57; VP16 Luc counter: 20*; COUP-TFII conf: 47*

How did COc1ccc(CCNC(=S)c2ccccc2)cc1OC do in these assays?
NR2F2 inh: 38*; SRC2 inh: -1; NCOA1 inh: -1; LRH-1 inv ag: 15; Gli-Sufu antag: 8; NCOA3 inh: 20; VP16 Luc counter: 5; COUP-TFII conf: 22

What do the screens show for `CC(=O)/C=C1/C(=O)Nc2ccccc21`?
NR2F2 inh: 9; SRC2 inh: -20; NCOA1 inh: 7; LRH-1 inv ag: 12; Gli-Sufu antag: -2; NCOA3 inh: 8

What do the screens show for `COC(=O)[C@]12C[C@H](CC(=O)N3CCN(C(=O)c4ccco4)CC3)C(=O)N(Cc3cccc4ccccc34)C1=C[C@H](C(C)C)O[C@@H]2C1CC1`?
NR2F2 inh: 12; SRC2 inh: 27
